Experiments:
Details in all cases: concentration: 1 μM, replicates: in singlicate; n = 1
PCTK2 = system: T1, PCTK2
T1 construct: gene CDK17

PCTK3 = system: T2, PCTK3
T2 construct: gene CDK18

PDGFRA = system: PDGFRA
PDGFRB = system: PDGFRB
PDPK1 = system: PDPK1
PFTAIRE2 = system: PFTAIRE2
PFTK1 = system: T3, PFTK1
T3 construct: gene CDK14

PHKG1 = system: PHKG1
PHKG2 = system: PHKG2
PIK3C2B = system: PIK3C2B
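Note: KINOMEscan kinase panel screen.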

Row | Structure (SMILES) | %Inh (PCTK2) | %Inh (PCTK3) | %Inh (PDGFRA) | %Inh (PDGFRB) | %Inh (PDPK1) | %Inh (PFTAIRE2) | %Inh (PFTK1) | %Inh (PHKG1) | %Inh (PHKG2) | %Inh (PIK3C2B)
1 | Cc1ccc(C)c(NC(=O)Nc2ccc(C)c(-c3ccc(C(=O)Nc4ccncc4)cc3)c2)c1 [GSK1398473] | 0% | 23% | 80% | 100% | 2% | 12% | 14% | 0% | 0% | 0%
2 | CN(c1ccc2c(c1)nc(NCc1ccccc1)n2C)c1ccnc(Nc2ccc(CS(C)(=O)=O)cc2)n1.Cl [GW811603] | 0% | 0% | 99.8% | 100% | 0% | 38% | 0% | 8% | 0% | 0%
3 | Fc1cc(Cl)ccc1Nc1ccnc2cc(-c3ccc(CN4CCSCC4)o3)ccc12 [GW560106] | 0% | 8% | 99.1% | 100% | 0% | 6% | 11% | 1% | 0% | 0%
4 | CN(C)CCNS(=O)(=O)c1ccc(-c2ccnc3[nH]ccc23)cc1 [GSK977620] | 0% | 0% | 0% | 54% | 0% | 6% | 0% | 25% | 7% | 0%
5 | c1ccc(Oc2ccc(Nc3ccnc4cc(-c5ccc(CN6CCCCC6)o5)ccc34)cc2)nc1 [GW567143] | 0% | 11% | 82% | 98.6% | 0% | 7% | 9% | 5% | 0% | 0%
6 | CN(c1ccc(NC(=O)Nc2cccc(Cl)c2)cc1)c1ccnc(N)n1.Cl [GW830707] | 0% | 10% | 97.5% | 100% | 20% | 1% | 15% | 23% | 0% | 0%
7 | Nc1ncc(-c2cn[nH]c2)c2scc(-c3ccc4c(c3)CCN4C(=O)Cc3ccccc3)c12 [GSK2593067] | 0% | 29% | 96% | 100% | 65% | 0% | 0% | 0% | 0% | 0%
8 | NCCC(NC(=O)c1cc(Br)c(-c2ccnc3[nH]ccc23)s1)c1ccccc1.O=C(O)C(F)(F)F.O=C(O)C(F)(F)F (centres unmarked) [GSK1307810] | 16% | 0% | 25% | 53% | 28% | 8% | 0% | 24% | 12% | 0%
9 | O=C(Nc1c(F)cccc1F)c1cc(C(=O)c2ccccc2F)c[nH]1 [GSK1326180] | 0% | 0% | 0% | 14% | 0% | 10% | 20% | 0% | 0% | 0%
10 | Nc1cccc(-c2ccc3c(N)n[nH]c3c2)c1 [GSK2193613] | 19% | 4% | 9% | 29% | 0% | 13% | 30% | 0% | 11% | 0%
11 | O=C(Nc1n[nH]c2nc(-c3ccccc3O)ccc12)C1CC1 [SB-711880] | 5% | 15% | 0% | 0% | 0% | 5% | 0% | 17% | 100% | 14%
12 | Cl.Cl.NC(CNC(=O)c1cc(Br)c(-c2ccnc3[nH]ccc23)s1)c1ccccc1 (centres unmarked) [GSK1322949] | 14% | 0% | 8% | 63% | 76% | 40% | 22% | 74% | 56% | 0%
13 | Cc1ccc(NC(=O)c2cccc(N3CCCCC3)c2)cc1-c1ccc(C(=O)NCC2CC2)cc1 [GSK1917008] | 0% | 26% | 34% | 98.7% | 5% | 28% | 33% | 0% | 0% | 0%
14 | COc1cc(Nc2ccnc3cc(-c4ccncc4)ccc23)cc(OC)c1OC.Cl [GW494610] | 0% | 0% | 73% | 97.2% | 0% | 12% | 0% | 15% | 0% | 0%
15 | Cc1ccccc1CC(=O)N1CCc2cc(-c3cn(C)c4ncnc(N)c34)ccc21 [GSK2603346] | 0% | 3% | 64% | 99.4% | 67% | 5% | 3% | 0% | 0% | 77%
16 | CC(C)(C)c1ccc(C(=O)Nc2cn3cc(-n4ccnc4)ccc3n2)cc1 | 14% | 0% | 61% | 96.9% | 1% | 8% | 10% | 40% | 13% | 0%

Row | Structure (SMILES) | %Inh (PCTK2) | %Inh (PCTK3) | %Inh (PDGFRA) | %Inh (PDGFRB) | %Inh (PDPK1) | %Inh (PFTAIRE2) | %Inh (PFTK1) | %Inh (PHKG1) | %Inh (PHKG2) | %Inh (PIK3C2B)
17 | O=C(Nc1n[nH]c2nc(-c3ccccc3)ccc12)C1CC1 [SB-708999] | 23% | 36% | 16% | 31% | 34% | 8% | 29% | 12% | 1% | 0%
18 | Cc1cc(-c2ccnc(Nc3cccc(C#N)c3)n2)cc(C)c1O [GSK1440913] | 55% | 43% | 4% | 60% | 0% | 24% | 18% | 27% | 15% | 0%
19 | Cn1cc(-c2cnc(N)c3c(-c4ccc5c(c4)CCN5C(=O)Cc4ccccc4)csc23)cn1 [GSK2593074] | 0% | 6% | 98.2% | 100% | 56% | 0% | 0% | 6% | 14% | 13%
20 | COc1cccc(-c2nc(-c3ccccc3)[nH]c2-c2ccncc2)c1 [SB-610250] | 0% | 14% | 0% | 0% | 0% | 14% | 16% | 0% | 0% | 0%
21 | Cl.Cl.NCC(NC(=O)c1cc(-c2cccnc2)c(-c2ccnc3[nH]ccc23)s1)c1ccccc1 (centres unmarked) [GSK1323434] | 14% | 0% | 0% | 28% | 26% | 29% | 28% | 7% | 2% | 0%
22 | Nc1ncnc2scc(-c3ccc(NC(=O)Cc4cc(F)ccc4F)cc3)c12.O=C(O)C(F)(F)F [SB-731254-M] | 0% | 13% | 99.5% | 99.9% | 41% | 0% | 2% | 6% | 16% | 22%
23 | CNc1nccc(-c2ccc3c(N)n[nH]c3c2)n1 [GSK2206003] | 19% | 18% | 13% | 77% | 62% | 16% | 10% | 6% | 43% | 0%
24 | O=C(Nc1n[nH]c2cc(-c3cccs3)ccc12)C1CC1 [SB-731284] | 33% | 38% | 73% | 83% | 0% | 0% | 33% | 0% | 17% | 7%
25 | Cc1ccc(-c2ccc3occ(-c4ccc(S(C)=O)cc4)c3c2)nn1 (centres unmarked) | 0% | 0% | 0% | 0% | 16% | 0% | 6% | 0% | 16% | 0%
26 | N#Cc1cnc2cc(-c3cnc(CNCCN4CCOCC4)s3)ccc2c1Nc1ccc(Oc2ccccc2)cc1 [GW664114] | 11% | 18% | 0% | 24% | 0% | 22% | 18% | 0% | 0% | 0%
27 | COc1cc(Nc2nccc(N3CCC(NS(=O)(=O)c4ccc(NC(C)=O)cc4)CC3)n2)cc(OC)c1OC [GSK1379825] | 0% | 25% | 6% | 90% | 21% | 0% | 5% | 0% | 0% | 0%
28 | COC(=O)Nc1nc2cc(Oc3ccc(NC(=O)Nc4cccc(SC)c4)cc3)ccc2[nH]1.Cl [GW697999] | 6% | 26% | 99.4% | 100% | 0% | 15% | 20% | 3% | 34% | 0%
29 | CN1CCN(Cc2ccc(NC(=O)Nc3ccc(N(C)c4ccnc(Nc5ccc(CS(C)(=O)=O)cc5)n4)cc3)cc2)CC1.Cl [GW827654] | 43% | 0% | 99.9% | 99.9% | 10% | 22% | 0% | 19% | 0% | 0%
30 | COc1cccc(C2=C(Nc3cccc(O)c3)C(=O)NC2=O)c1 [SB-390771] | 0% | 6% | 0% | 20% | 0% | 14% | 22% | 0% | 0% | 0%
31 | COc1cc(Nc2nccc(N3CCC(NC(=O)Nc4ccc5c(c4)OCO5)C3)n2)cc(OC)c1OC (centres unmarked) [GSK1379766] | 38% | 31% | 11% | 60% | 0% | 8% | 0% | 0% | 0% | 8%
32 | CN(C)c1ncnc2nc[nH]c12 [SKF-31736] | 0% | 0% | 0% | 0% | 0% | 0% | 5% | 0% | 0% | 11%
